Measured values reported in PubChem BioAssay (NCI).
Compounds without any hit were thinned out: in the full panel of roughly 79,000, 15% have a hit. Calls of active or inactive are those of the source. No stated cut-off is given here; in the data, active means growth inhibition above about 70%; inactive means the rest.

Tests used:
[1] = NCI Yeast Anticancer Drug Screen. Data for the wt1 strain (AID 149);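 further: 0% = growth of vehicle-treated wt1 cultures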; conditions: S. cerevisiae wt1 strain (SPY 50644) growth inhibition, stronger effect = higher value
In short: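 wt1 yeast, compound-treated; % growth inhibition vs vehicle control.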

[2] = NCI Yeast Anticancer Drug Screen. Data for the rad50EPP+ strain (AID 151);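 further: 0% = growth of vehicle-treated control cultures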; conditions: S. cerevisiae rad50 mutant strain, stronger effect = higher value
In short: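 In this screen, rad50EPP+ yeast were exposed to compounds. Growth inhibition was scored against vehicle-treated controls.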

[3] = NCI Yeast Anticancer Drug Screen. Data for the mgt1 strain (AID 153); conditions: S. cerevisiae mgt1 mutant growth inhibition, stronger effect = higher value
In short: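 mgt1 strain exposed; growth vs vehicle control recorded as inhibition.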

[4] = NCI Yeast Anticancer Drug Screen. Data for the rad50 strain (AID 155);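 further: 0% = growth of vehicle-only cultures of the same strain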; conditions: S. cerevisiae rad50 strain growth inhibition, stronger effect = higher value
In short: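 Genetically altered yeast (DNA repair pathway); compound treatment; growth inhibition vs vehicle ctrl.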

[5] = NCI Yeast Anticancer Drug Screen. Data for the mec2-1 strain (AID 157); conditions: S. cerevisiae mec2-1 strain, stronger effect = higher value
In short: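 Vehicle-treated cultures served as reference for growth inhibition of compound-exposed mec2-1 yeast.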

[6] = NCI Yeast Anticancer Drug Screen. Data for the rad14 strain (AID 159);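 further: 0% = growth of vehicle-treated control cultures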; conditions: S. cerevisiae rad14 strain growth inhibition, stronger effect = higher value
In short: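 Test compounds were applied to a repair-deficient yeast strain. Its growth was then compared with that of cultures given vehicle alone, and inhibition was expressed relative to those controls.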

[7] = NCI Yeast Anticancer Drug Screen. Data for the sgs1 mgt1 strain (AID 161);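 further: 0% = growth of cultures given vehicle only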; conditions: S. cerevisiae sgs1 mgt1 strain, stronger effect = higher value
In short: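 Genetically altered yeast, compound exposure, growth inhibition relative to vehicle.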

[8] = NCI Yeast Anticancer Drug Screen. Data for the CLN2oe strain (AID 163);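 further: 0% = growth of vehicle-only control cultures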; conditions: S. cerevisiae CLN2oe strain, stronger effect = higher value
In short: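 Inhibition relative to vehicle-treated yeast is reported. Cells: strain with genetic alteration in cell-cycle control, grown with compound.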

[9] = NCI Yeast Anticancer Drug Screen. Data for the cln2 rad14 strain (AID 165);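 further: 0% = growth equal to vehicle treated cultures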; conditions: S. cerevisiae cln2 rad14 strain, stronger effect = higher value
In short: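 Each compound was tested on cln2 rad14 yeast. Inhibition of growth was calculated against vehicle-exposed controls.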

[10] = NCI Yeast Anticancer Drug Screen. Data for the bub3 strain (AID 167); conditions: S. cerevisiae bub3 mutant strain, stronger effect = higher value
In short: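 Yeast carrying a defined mutation is treated with each compound, and growth is compared with that of vehicle-exposed cells to give inhibition.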

[11] = NCI Yeast Anticancer Drug Screen. Data for the wt2 strain (AID 169);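 further: 0% = growth of vehicle-treated yeast cultures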; conditions: S. cerevisiae wt2 strain growth inhibition, stronger effect = higher value
In short: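 Inhibition of yeast growth was determined after compound treatment, normalised to controls receiving only vehicle.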

[12] = NCI Yeast Anticancer Drug Screen. Data for the mlh1 strain (AID 171);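 further: 0% = growth of vehicle-treated control cultures of the same strain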; conditions: S. cerevisiae mlh1 strain growth inhibition, stronger effect = higher value
In short: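 Vehicle-normalised growth inhibition of a repair- or checkpoint-altered yeast strain following compound treatment.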

[13] = NCI Yeast Anticancer Drug Screen. Data for the sgs1 strain (AID 173);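 further: 0% = growth of vehicle-only control cultures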; conditions: S. cerevisiae sgs1 mutant, stronger effect = higher value
In short: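 Screen format: yeast with repair or checkpoint alterations, compound exposure, growth read relative to vehicle.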

[14] = NCI Yeast Anticancer Drug Screen. Data for the mlh1 rad18 strain (AID 175); conditions: S. cerevisiae mlh1 rad18 strain growth inhibition, stronger effect = higher value
In short: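 Vehicle-treated cultures served as the reference for growth inhibition in a yeast strain carrying DNA damage repair alterations exposed to each compound.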

[15] = NCI Yeast Anticancer Drug Screen. Data for the rad18 strain (AID 177); conditions: S. cerevisiae rad18 mutant growth inhibition, stronger effect = higher value
In short: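 Test articles were incubated with altered yeast defective in DNA damage repair. Results are given as inhibition of growth versus vehicle.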

[16] = at 5.0 µM (retest, dose inferred, filed as 0.5)
[17] = at 50.0 µM (retest, dose inferred, filed as 5.0)

Measured: growth inhibition

CN(Cc1cccc2ccccc12)Cc1cccc2ccccc12
inactive: [1]; at 1.2 µM 1% | [1]; at 3.7 µM 1% | [1]; at 11.0 µM -1% | [1]; at 33.0 µM -2% | [1]; at 100.0 µM -1% | [2]; at 1.2 µM -1% | [2]; at 3.7 µM 5% | [2]; at 11.0 µM 24% | [2]; at 33.0 µM 34% | [2]; at 100.0 µM 36% | [3]; at 1.2 µM -2% | [3]; at 3.7 µM -3% | [3]; at 11.0 µM -7% | [3]; at 33.0 µM -2% | [3]; at 100.0 µM 3% | [4]; at 1.2 µM 0% | [4]; at 3.7 µM -3% | [4]; [16] 1% | [4]; at 11.0 µM 7% | [4]; at 33.0 µM 6% | [4]; at 50.0 µM 60.5% | [4]; at 100.0 µM 9% | [5]; at 1.2 µM -2% | [5]; at 3.7 µM -2% | [5]; [16] 15% | [5]; at 11.0 µM -3% | [5]; at 33.0 µM 1% | [5]; [17] 26% | [5]; at 50.0 µM 16.7% | [5]; at 100.0 µM 11% | [6]; at 1.2 µM 0% | [6]; at 3.7 µM 2% | [6]; at 11.0 µM 0% | [6]; at 33.0 µM 13% | [6]; at 100.0 µM 30% | [7]; [16] 2% | [7]; [17] 51% | [7]; at 50.0 µM 59.7% | [8]; at 1.2 µM -3% | [8]; at 3.7 µM -6% | [8]; at 11.0 µM -18% | [8]; at 33.0 µM -15% | [8]; at 100.0 µM -17% | [9]; [16] -17% | [9]; [17] 10% | [9]; at 50.0 µM 33.2% | [10]; at 1.2 µM -2% | [10]; at 3.7 µM 1% | [10]; [16] -12% | [10]; at 11.0 µM -25% | [10]; at 33.0 µM 6% | [10]; at 100.0 µM 2% | [11]; at 1.2 µM -2% | [11]; at 3.7 µM 0% | [11]; at 11.0 µM -4% | [11]; at 33.0 µM 3% | [11]; at 100.0 µM 9% | [12]; at 1.2 µM 4% | [12]; at 3.7 µM 2% | [12]; at 11.0 µM -2% | [12]; at 33.0 µM -10% | [12]; at 100.0 µM 13% | [13]; at 1.2 µM 2% | [13]; at 3.7 µM 2% | [13]; at 11.0 µM 2% | [13]; at 33.0 µM 19% | [13]; at 100.0 µM 24% | [14]; [16] -10% | [14]; [17] 41% | [14]; at 50.0 µM 57.8% | [15]; at 1.2 µM 9% | [15]; at 3.7 µM 6% | [15]; at 11.0 µM -20% | [15]; at 33.0 µM 11% | [15]; at 100.0 µM 6%
active: [4]; [17] 76% | [10]; [17] 87% | [10]; at 50.0 µM 73.7%
